Reference: PubChem BioAssay (EPA / NIEHS)
Results filed as inconclusive are left out. The source made the active and inactive calls. The calls were made as follows, unless noted: active = hit-call score of the fitted dose curve at least 0.9, where 1 is the maximum; inactive = score below 0.9.

Legend:
[1] = read-out: Vascular cell adhesion molecule 1 (VCAM1), VCAM1 (gene 7412); assay: BSK_LPS_VCAM1: BioMAP Diversity Plus: LPS Assay for Vascular cell adhesion molecule 1 (VCAM1) Biomarker Activity (AID 2283086); details: primary human HUVEC with PBMC; actives raise or lower the signal
Outline: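 ELISA read-out of VCAM-1 at 24 h post-dosing in an LPS-driven HUVEC/PBMC primary human co-culture; gain or loss of signal fitted bidirectionally against DMSO baseline. Cytotoxicity tracked in parallel cultures by SRB total-protein staining.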

CD38, CD38 (gene 952) = assay: BSK_SAg_CD38: BioMAP Diversity Plus: SAg Assay for CD38 Biomarker Activity (AID 2283087); details: primary human HUVEC with PBMC; actives raise or lower the signal
Outline: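 Measures CD38 on a human endothelial/PBMC co-culture driven by SEB and TSST-1, 24 h after compound exposure, using ELISA with fluorescence detection; DMSO defines baseline for bidirectional curve fitting.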

CD40, CD40 (gene 958) = assay: BSK_SAg_CD40: BioMAP Diversity Plus: SAg Assay for CD40 Biomarker Activity (AID 2283088); details: primary human HUVEC with PBMC; actives raise or lower the signal
Outline: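 Endpoint derived by fitting increases or decreases versus DMSO controls. CD40 is detected by fluorescence ELISA in a human vascular co-culture of endothelium and PBMC at 24 h.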

CD69, CD69 (gene 969) = assay: BSK_SAg_CD69: BioMAP Diversity Plus: SAg Assay for CD69 Biomarker Activity (AID 2283089); details: primary human HUVEC with PBMC; actives raise or lower the signal;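 as to AC50: cell surface CD69 protein quantified by ELISA with fluorescence detection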
Outline: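 Primary human vascular co-culture (umbilical vein endothelium with peripheral blood mononuclear cells) exposed to test chemical for 24 h. CD69 levels quantified by fluorescence ELISA; DMSO served as negative control for bidirectional fitting.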

[2] = read-out: Monocyte Chemoattractant Protein-1 (MCP1), CCL2 (gene 6347); assay: BSK_SAg_MCP1: BioMAP Diversity Plus: SAg Assay for Monocyte Chemoattractant Protein-1 (MCP1) Biomarker Activity (AID 2283090); details: primary human HUVEC with PBMC; actives raise or lower the signal
Outline: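 Values derive from bidirectional fitting of ELISA-measured MCP1 against DMSO controls. Readings were taken 24 h after dosing human vascular endothelial cells co-cultured with peripheral blood mononuclear cells under superantigen stimulation.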

[3] = read-out: E-selectin (Homo sapiens) (UniProt P16581); assay: BSK_SAg_Eselectin: BioMAP Diversity Plus: SAg Assay for Eselectin Biomarker Activity (AID 2283091); details: primary human HUVEC with PBMC; actives raise or lower the signal
Outline: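 Endpoint values derive from bidirectional fitting relative to DMSO, using ELISA-measured E-selectin in a human vascular co-culture (umbilical vein endothelium plus PBMC) sampled 24 h after dosing.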

[4] = read-out: Monokine induced gamma interferon (MIG), CXCL9 (gene 4283); assay: BSK_SAg_MIG: BioMAP Diversity Plus: SAg Assay for Monokine induced gamma interferon (MIG) Biomarker Activity (AID 2283092); details: primary human HUVEC with PBMC; actives raise or lower the signal
Outline: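 Endothelial cells and PBMC were co-cultured, exposed to test chemicals, and sampled 24 h later. MIG was measured by ELISA, and responses were fitted in both directions relative to DMSO.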

[5] = BSK_SAg_PBMCCytotoxicity: PBMC Cytotoxicity Assessment in the BioMAP Diversity Plus: SAg Assay (AID 2283093); details: primary human HUVEC with PBMC;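 also: fitted both ways against DMSO so a hit may be loss or gain of signal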;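 as to AC50: PBMC superantigen activated with SEB plus TSST-1 one hour after compound addition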
Outline: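 PBMC viability by Alamar Blue reduction, fluorescence read at 546/580 nm after 6 h dye exposure. Cells were dosed 1 h before SEB plus TSST-1 activation (20 ng/mL final each), then held 90 h; endothelial/PBMC human co-culture.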

[6] = read-out: Interleukin-8 (IL8), CXCL8 (gene 3576); assay: BSK_SAg_IL8: BioMAP Diversity Plus: SAg Assay for Interleukin-8 (IL8) Biomarker Activity (AID 2283094); details: primary human HUVEC with PBMC; actives raise or lower the signal
Outline: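 HUVEC/PBMC co-culture, 24 h post-dose; IL-8 by ELISA. Gain or loss of signal fitted bidirectionally vs DMSO baseline.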

[7] = BSK_SAg_Proliferation: Cell Proliferation Assessment in the BioMAP Diversity Plus: SAg Assay (AID 2283095); details: primary human HUVEC with PBMC;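 also: relative cell number as total protein by SRB absorbance in sub-confluent culture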
Outline: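 HUVEC/PBMC co-culture, 96-well. TCA-fixed (10%), 0.1% SRB stain, A560 at 96 h. Protein content used as viability readout; bidirectional fitting vs DMSO control.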

[8] = BSK_SAg_SRB: Viability Assessment in the BioMAP Diversity Plus: SAg Assay (AID 2283096); details: primary human HUVEC with PBMC;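 also: cells read one day after compound addition; hits may be either gain or loss of signal compared with DMSO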
Outline: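 Compounds were added to a human vascular co-culture of umbilical vein endothelium and PBMC. After 24 h, parallel cultures were fixed with 10% TCA, stained with 0.1% sulforhodamine B and read at 560 nm. Gain or loss of signal was fitted relative to DMSO.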

[9] = biological target: human CYP1A1, CYP1A1 (gene 1543) (UniProt P04798); assay: NVS_ADME_hCYP1A1: NovaScreen (NVS) CYP450-related Enzyme Activity (ADME) Assay for human CYP1A1 (AID 2283100; active = hit-call score of the fitted dose curve at least 0.9, where 1 is the maximum)
Outline: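 Inhibition of recombinant CYP1A1 turnover was assessed fluorometrically in a biochemical format 1 h after compound exposure. Testing began at 10 uM in duplicate and progressed to concentration series reaching 20 uM, with on-plate positive and negative controls.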

[10] = biological target: human CYP2B6, CYP2B6 (gene 1555) (UniProt P20813); assay: NVS_ADME_hCYP2B6: NovaScreen (NVS) CYP450-related Enzyme Activity (ADME) Assay for human CYP2B6 (AID 2283101; active = hit-call score of the fitted dose curve at least 0.9, where 1 is the maximum)
Outline: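 Cell-free recombinant enzyme assay with a fluorogenic substrate; fluorescence intensity read 1 hour after dosing. Loss of signal relative to acetonitrile negative control indicates inhibition. Primary screen run in duplicate at 10 uM, actives then tested in concentration series.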

[11] = biological target: human CYP2D6, CYP2D6 (gene 1565) (UniProt P10635); assay: NVS_ADME_hCYP2D6: NovaScreen (NVS) CYP450-related Enzyme Activity (ADME) Assay for human CYP2D6 (AID 2283107; active = hit-call score of the fitted dose curve at least 0.9, where 1 is the maximum)
Outline: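 Biochemical fluorescence assay, insect-cell-derived enzyme. Read at 1 h; inhibition taken from loss of signal against acetonitrile. Screened at 10 uM in duplicate, with concentration series for actives.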

[12] = biological target: human CYP2C9, CYP2C9 (gene 1559) (UniProt P11712); assay: NVS_ADME_hCYP2C9: NovaScreen (NVS) CYP450-related Enzyme Activity (ADME) Assay for human CYP2C9 (AID 2283108; active = hit-call score of the fitted dose curve at least 0.9, where 1 is the maximum)
Outline: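 Recombinant human CYP2C9 expressed in SF9 cells, fluorogenic substrate, fluorescence read 0.75 h after dosing. Chemicals first run in duplicate at 10 uM, with actives followed in concentration series; loss of signal versus acetonitrile baseline.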

[13] = biological target: human CYP4F12, CYP4F12 (gene 66002) (UniProt Q9HCS2); assay: NVS_ADME_hCYP4F12: NovaScreen (NVS) CYP450-related Enzyme Activity (ADME) Assay for human CYP4F12 (AID 2283111; active = hit-call score of the fitted dose curve at least 0.9, where 1 is the maximum)
Outline: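 Recombinant enzyme with a fluorescent substrate, signal read at 0.5 h post-dose; activity loss analysed relative to acetonitrile. Compounds first run in duplicate at 10 uM, with follow-up concentration-response testing of actives.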

[14] = biological target: Cytochrome P450 2C19 (Homo sapiens) (UniProt P33261); assay: NVS_ADME_hCYP2C19: NovaScreen (NVS) CYP450-related Enzyme Activity (ADME) Assay for human CYP2C19 (AID 2283113; active = hit-call score of the fitted dose curve at least 0.9, where 1 is the maximum;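 as to AC50: potency for inhibition seen as loss of fluorescent signal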)
Outline: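 Biochemical CYP2C19 inhibition screen: insect-cell recombinant protein plus fluorescent substrate, 1 h, fluorescence intensity. Acetonitrile defined baseline activity. Single 10 uM concentration in duplicate, with concentration-response follow-up for actives.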

[15] = biological target: human CYP19A1, CYP19A1 (gene 1588) (UniProt P11511); assay: NVS_ADME_hCYP19A1: NovaScreen (NVS) CYP450-related Enzyme Activity (ADME) Assay for human CYP19A1 (AID 2283098; active = hit-call score of the fitted dose curve at least 0.9, where 1 is the maximum)
Outline: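 Fluorescence intensity read-out; activity taken as signal loss relative to acetonitrile vehicle. Extracted enzyme, specific substrate, no cells, 0.5 h exposure. Duplicate single-point screen at 10 uM, then concentration–response follow-up for actives.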

[16] = biological target: Cytochrome P450 3A4 (Homo sapiens) (UniProt P08684); assay: NVS_ADME_hCYP3A4: NovaScreen (NVS) CYP450-related Enzyme Activity (ADME) Assay for human CYP3A4 (AID 2283110; active = hit-call score of the fitted dose curve at least 0.9, where 1 is the maximum)
Outline: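 Recombinant CYP3A4 from insect cells, fluorescence enzyme read-out, 0.33 h after chemical addition. Acetonitrile = negative control/baseline. Primary HTS: 10 uM in duplicate; actives re-tested in concentration series.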

Measured: AC50

Sequence of human CYP2C9, CYP2C9 (gene 1559) (P11712 whole entry, looked up): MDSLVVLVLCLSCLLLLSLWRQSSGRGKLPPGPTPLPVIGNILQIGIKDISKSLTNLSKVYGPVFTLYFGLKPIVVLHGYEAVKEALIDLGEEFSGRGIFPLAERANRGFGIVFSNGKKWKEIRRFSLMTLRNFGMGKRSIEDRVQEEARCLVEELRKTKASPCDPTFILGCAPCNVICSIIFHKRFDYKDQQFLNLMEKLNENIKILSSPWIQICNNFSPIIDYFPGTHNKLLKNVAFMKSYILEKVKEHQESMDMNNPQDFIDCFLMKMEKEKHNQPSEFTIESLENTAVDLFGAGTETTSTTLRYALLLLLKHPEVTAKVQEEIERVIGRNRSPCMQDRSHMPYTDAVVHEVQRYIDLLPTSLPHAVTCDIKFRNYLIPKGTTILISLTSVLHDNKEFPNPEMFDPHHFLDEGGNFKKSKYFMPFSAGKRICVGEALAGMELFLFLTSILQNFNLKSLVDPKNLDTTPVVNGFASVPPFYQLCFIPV
Sequence of E-selectin (Homo sapiens) (P16581 whole entry, looked up): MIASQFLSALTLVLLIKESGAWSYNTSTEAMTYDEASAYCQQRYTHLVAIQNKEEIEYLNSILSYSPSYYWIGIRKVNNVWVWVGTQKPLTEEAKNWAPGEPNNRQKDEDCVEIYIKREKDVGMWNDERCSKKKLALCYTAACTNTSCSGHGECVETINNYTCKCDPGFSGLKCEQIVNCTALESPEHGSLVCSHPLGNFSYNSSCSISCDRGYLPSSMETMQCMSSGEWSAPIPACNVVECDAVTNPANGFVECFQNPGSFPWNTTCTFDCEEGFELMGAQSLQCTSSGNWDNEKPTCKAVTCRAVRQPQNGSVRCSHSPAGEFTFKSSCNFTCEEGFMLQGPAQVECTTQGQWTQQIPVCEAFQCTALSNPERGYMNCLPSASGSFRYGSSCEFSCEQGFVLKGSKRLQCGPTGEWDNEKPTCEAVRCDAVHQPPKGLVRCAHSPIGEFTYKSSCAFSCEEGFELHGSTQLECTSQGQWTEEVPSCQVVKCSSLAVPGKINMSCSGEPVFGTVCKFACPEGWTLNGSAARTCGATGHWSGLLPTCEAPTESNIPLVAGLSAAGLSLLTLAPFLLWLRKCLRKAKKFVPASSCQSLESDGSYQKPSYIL
Sequence of human CYP2D6, CYP2D6 (gene 1565) (P10635 whole entry, looked up): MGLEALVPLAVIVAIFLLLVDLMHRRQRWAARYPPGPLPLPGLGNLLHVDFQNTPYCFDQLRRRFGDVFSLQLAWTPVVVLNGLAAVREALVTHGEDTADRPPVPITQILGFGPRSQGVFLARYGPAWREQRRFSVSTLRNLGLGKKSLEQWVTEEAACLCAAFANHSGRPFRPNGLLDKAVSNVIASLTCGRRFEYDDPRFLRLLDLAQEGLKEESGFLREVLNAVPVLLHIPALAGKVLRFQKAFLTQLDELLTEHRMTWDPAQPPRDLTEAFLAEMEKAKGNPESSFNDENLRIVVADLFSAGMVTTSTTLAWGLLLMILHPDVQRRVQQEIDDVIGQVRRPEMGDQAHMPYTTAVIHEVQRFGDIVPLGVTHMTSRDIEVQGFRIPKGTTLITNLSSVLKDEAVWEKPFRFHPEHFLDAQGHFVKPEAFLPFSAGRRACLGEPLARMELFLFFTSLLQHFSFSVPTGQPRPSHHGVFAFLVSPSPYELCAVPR
Sequence of Cytochrome P450 3A4 (Homo sapiens) (P08684 whole entry, looked up): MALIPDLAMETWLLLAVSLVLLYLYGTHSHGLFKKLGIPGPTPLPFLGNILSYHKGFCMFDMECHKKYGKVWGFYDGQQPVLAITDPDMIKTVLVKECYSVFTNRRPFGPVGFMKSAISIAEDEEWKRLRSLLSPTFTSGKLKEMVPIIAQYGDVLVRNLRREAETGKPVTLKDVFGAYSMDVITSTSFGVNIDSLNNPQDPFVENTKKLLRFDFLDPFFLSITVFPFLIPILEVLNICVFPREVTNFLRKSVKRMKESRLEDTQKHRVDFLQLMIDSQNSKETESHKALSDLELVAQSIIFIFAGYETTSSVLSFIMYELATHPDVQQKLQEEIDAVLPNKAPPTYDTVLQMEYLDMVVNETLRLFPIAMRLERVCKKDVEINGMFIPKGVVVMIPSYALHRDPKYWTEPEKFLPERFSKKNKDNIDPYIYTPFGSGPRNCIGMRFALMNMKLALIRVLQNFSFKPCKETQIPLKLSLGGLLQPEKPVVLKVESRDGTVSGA
Sequence of human CYP1A1, CYP1A1 (gene 1543) (P04798 whole entry, looked up): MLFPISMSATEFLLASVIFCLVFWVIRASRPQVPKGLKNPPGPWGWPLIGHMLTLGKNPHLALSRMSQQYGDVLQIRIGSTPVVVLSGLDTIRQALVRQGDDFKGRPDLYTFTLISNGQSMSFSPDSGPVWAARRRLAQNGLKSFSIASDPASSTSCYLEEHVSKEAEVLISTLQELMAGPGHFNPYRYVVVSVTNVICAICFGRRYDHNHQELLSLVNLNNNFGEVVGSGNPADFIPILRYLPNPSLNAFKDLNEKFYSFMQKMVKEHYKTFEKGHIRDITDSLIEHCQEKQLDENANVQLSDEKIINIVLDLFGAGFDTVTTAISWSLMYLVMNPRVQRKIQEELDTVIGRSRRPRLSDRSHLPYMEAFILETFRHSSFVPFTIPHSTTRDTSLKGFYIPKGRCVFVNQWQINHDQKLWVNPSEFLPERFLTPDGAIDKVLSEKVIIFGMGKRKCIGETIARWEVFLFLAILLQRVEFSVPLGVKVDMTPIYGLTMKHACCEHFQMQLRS
Sequence of human CYP2B6, CYP2B6 (gene 1555) (P20813 whole entry, looked up): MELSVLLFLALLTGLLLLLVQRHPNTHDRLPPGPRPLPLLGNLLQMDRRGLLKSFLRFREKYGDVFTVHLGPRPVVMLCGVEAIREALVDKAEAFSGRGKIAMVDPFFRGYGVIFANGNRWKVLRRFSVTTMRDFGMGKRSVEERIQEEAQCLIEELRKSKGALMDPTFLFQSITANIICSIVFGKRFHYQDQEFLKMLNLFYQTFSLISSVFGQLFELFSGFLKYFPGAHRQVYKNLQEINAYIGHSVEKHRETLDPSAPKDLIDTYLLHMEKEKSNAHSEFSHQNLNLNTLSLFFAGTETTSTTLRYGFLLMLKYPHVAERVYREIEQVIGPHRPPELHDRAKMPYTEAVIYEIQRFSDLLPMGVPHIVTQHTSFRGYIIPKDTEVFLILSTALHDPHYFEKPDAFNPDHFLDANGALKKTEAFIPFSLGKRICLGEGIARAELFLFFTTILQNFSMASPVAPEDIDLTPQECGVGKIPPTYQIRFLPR
Sequence of human CYP19A1, CYP19A1 (gene 1588) (P11511 whole entry, looked up): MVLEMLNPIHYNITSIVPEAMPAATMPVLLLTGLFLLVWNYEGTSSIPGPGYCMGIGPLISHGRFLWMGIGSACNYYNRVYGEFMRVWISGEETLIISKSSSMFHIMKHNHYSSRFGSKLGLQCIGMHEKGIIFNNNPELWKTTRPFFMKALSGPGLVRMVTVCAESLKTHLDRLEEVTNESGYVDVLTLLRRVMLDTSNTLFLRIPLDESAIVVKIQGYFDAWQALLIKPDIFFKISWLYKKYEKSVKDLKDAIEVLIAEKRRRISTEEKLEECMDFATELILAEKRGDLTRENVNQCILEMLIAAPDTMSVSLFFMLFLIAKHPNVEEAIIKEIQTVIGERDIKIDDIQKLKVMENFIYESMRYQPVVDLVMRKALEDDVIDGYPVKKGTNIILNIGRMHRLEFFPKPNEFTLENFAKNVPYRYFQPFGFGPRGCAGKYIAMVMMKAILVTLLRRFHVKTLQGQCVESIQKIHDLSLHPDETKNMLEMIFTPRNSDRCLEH
Sequence of human CYP4F12, CYP4F12 (gene 66002) (Q9HCS2 whole entry, looked up): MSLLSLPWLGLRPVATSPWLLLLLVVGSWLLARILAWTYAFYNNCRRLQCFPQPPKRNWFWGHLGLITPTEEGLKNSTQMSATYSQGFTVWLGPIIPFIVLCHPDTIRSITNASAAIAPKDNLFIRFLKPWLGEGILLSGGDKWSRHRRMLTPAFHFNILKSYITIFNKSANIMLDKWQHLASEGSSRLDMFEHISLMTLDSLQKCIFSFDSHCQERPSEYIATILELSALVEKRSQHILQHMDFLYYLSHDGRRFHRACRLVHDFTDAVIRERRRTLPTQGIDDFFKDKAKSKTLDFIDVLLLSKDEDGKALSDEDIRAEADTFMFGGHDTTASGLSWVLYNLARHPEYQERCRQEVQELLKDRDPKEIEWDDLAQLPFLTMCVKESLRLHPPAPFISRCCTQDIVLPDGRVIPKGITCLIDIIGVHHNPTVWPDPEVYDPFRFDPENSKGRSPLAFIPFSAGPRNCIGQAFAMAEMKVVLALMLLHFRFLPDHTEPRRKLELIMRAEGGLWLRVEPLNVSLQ

O=P(OCCCl)(OCCCl)OCCCl
inactive: [1] | CD38, CD38 (gene 952) | CD40, CD40 (gene 958) | CD69, CD69 (gene 969) | [2] | [3] | [4] | [5] | [6] | [7] | [8]

CC(C)(C)OOC(C)(C)CCC(C)(C)OOC(C)(C)C
inactive: [1] | CD38, CD38 (gene 952) | CD40, CD40 (gene 958) | CD69, CD69 (gene 969) | [3] | [4] | [5] | [6] | [7] | [8]

Nc1ccc(N=Nc2ccccc2)cc1
inactive: CD38, CD38 (gene 952) | CD40, CD40 (gene 958) | CD69, CD69 (gene 969) | [2] | [3] | [4] | [5] | [6] | [7] | [8] | [9] | [11] | [13]
active: [1] 14.2 µM | [10] 0.261 µM | [12] 7.26 µM | [14] 6.47 µM

[O-][Cl+]O
inactive: [1] | CD38, CD38 (gene 952) | CD40, CD40 (gene 958) | CD69, CD69 (gene 969) | [3] | [4] | [5] | [6] | [7] | [8]

CN(C)c1ccc(C(=O)c2ccc(N(C)C)cc2)cc1
active: [1] 14.4 µM | CD38, CD38 (gene 952) 20 µM | [7] 0.578 µM | [8] 14.6 µM
inactive: CD40, CD40 (gene 958) | CD69, CD69 (gene 969) | [2] | [3] | [4] | [5] | [6]

CCCCOC(=O)c1ccccc1C(=O)OCc1ccccc1
active: [1] 10.7 µM | [6] 20 µM | [7] 20 µM | [8] 10.8 µM | [14] 2.72 µM
inactive: CD38, CD38 (gene 952) | CD40, CD40 (gene 958) | CD69, CD69 (gene 969) | [2] | [3] | [4] | [5]

Clc1ccc(Cl)c(Cl)c1
inactive: [1] | CD38, CD38 (gene 952) | CD40, CD40 (gene 958) | CD69, CD69 (gene 969) | [2] | [3] | [4] | [5] | [6] | [7] | [8]

CS(=O)(=O)NC(=O)c1cc(Oc2ccc(C(F)(F)F)cc2Cl)ccc1[N+](=O)[O-]
active: [12] 6.1 µM
inactive: [1] | CD38, CD38 (gene 952) | CD40, CD40 (gene 958) | CD69, CD69 (gene 969) | [2] | [3] | [4] | [5] | [6] | [7] | [8] | [15]

CN(C)c1ccccc1
inactive: [1] | CD38, CD38 (gene 952) | CD40, CD40 (gene 958) | CD69, CD69 (gene 969) | [2] | [3] | [4] | [5] | [6] | [7] | [8]

O=C(O)C1C2CCC(O2)C1C(=O)O (configuration not stated)
inactive: [1] | CD38, CD38 (gene 952) | CD40, CD40 (gene 958) | CD69, CD69 (gene 969) | [2] | [3] | [4] | [5] | [6]
active: [7] 18.6 µM | [8] 25.6 µM

O=C(Oc1ccc(Br)cc1)N1CCN2CCC1CC2
inactive: [1] | CD38, CD38 (gene 952) | CD40, CD40 (gene 958) | CD69, CD69 (gene 969) | [2] | [3] | [4] | [5] | [6] | [7] | [8]

C[N+](C)(C)CC1CO1 (configuration not stated)
inactive: [1] | CD40, CD40 (gene 958) | CD69, CD69 (gene 969) | [2] | [3] | [4] | [5] | [6] | [7] | [8]

Nc1ccc(Cl)cc1N
inactive: CD40, CD40 (gene 958) | [4] | [5] | [6] | [7] | [8] | [14]
active: [1] 3.62 µM | CD38, CD38 (gene 952) 6.44 µM | CD69, CD69 (gene 969) 3.65 µM | [3] 8.35 µM

CCC(C)c1ccc(O)cc1 (configuration not stated)
inactive: [1] | CD40, CD40 (gene 958) | CD69, CD69 (gene 969) | [2] | [3] | [4] | [5] | [6] | [7] | [8]

[Cl-].[Cl-].[Hg+2]
inactive: [2] | [4] | [6] | [8]
active: [1] 28.2 µM | CD40, CD40 (gene 958) 32 µM | CD69, CD69 (gene 969) 36.8 µM | [3] 20 µM | [5] 31 µM | [7] 22.7 µM | [9] 14.3 µM | [10] 9.16 µM | [11] 3.44 µM | [12] 3.68 µM | [16] 0.975 µM | [14] 0.812 µM

O=C(N[C@H](c1ccccc1)[C@@H]1CN2CCC1CC2)c1c(Cl)ccc(C(F)(F)F)c1Cl
inactive: CD40, CD40 (gene 958) | [3] | [4] | [8] | [16]
active: [1] 17.7 µM | CD38, CD38 (gene 952) 29.7 µM | CD69, CD69 (gene 969) 29.7 µM | [5] 14.7 µM | [6] 20.2 µM | [7] 29.7 µM | [11] 3.5 µM

Cc1ccc(N)c(N)c1
inactive: CD69, CD69 (gene 969) | [2] | [4] | [5] | [6] | [7] | [8]
active: [1] 9.77 µM | CD40, CD40 (gene 958) 7.11 µM | [3] 4.36 µM
